As usually defined, the inhibition is the relative decrease from the control value, in per cent.

The campaign covered roughly 360,000 compounds. About 1,600 (0.44%) were called active.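 Rule for the calls: active = inhibition above the screen-wide average plus 3 SD (cut at about 13% in these data); inactive = the rest.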 The full list was thinned out, with actives kept by preference.

Here are results for 45 compounds from PubChem BioAssay AID651719 (The Scripps Research Institute Molecular Screening Center, 2012).

The target of this assay is Galanin receptor type 3 (Homo sapiens) (UniProt O60755). The assay can be described thus: blockers of human galanin receptor 3 – cell-based, fluorescence readout, primary screen (AID 651719).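 Note: forskolin and galanin both at EC90 stimulate the cells; cAMP rise reported by CNG channel membrane potential dye signal; 0% = forskolin plus galanin with DMSO and 100% = forskolin alone.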 Particulars: HEK293 GalR3-CNG cAMP membrane potential fluorescence; at 3 µM; hits give high values; galR3 body fused to GalR1 C-terminus.
Galanin receptor type 3 (Homo sapiens), sequence (O60755 1-299 limits assumed): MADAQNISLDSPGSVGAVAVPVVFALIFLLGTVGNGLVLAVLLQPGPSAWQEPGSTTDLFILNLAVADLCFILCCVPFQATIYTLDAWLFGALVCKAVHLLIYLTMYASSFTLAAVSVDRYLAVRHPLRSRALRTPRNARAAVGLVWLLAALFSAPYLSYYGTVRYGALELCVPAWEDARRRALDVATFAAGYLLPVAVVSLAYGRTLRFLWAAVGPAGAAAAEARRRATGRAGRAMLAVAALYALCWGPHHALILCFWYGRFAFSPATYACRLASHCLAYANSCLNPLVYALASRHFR
In the case of `Nc1nc2c(ncn2[C@@H]2O[C@H](C(=O)N[C@@H](Cc3ccccc3)C(=O)NCc3ccccc3)[C@@H](O)[C@H]2O)c(=O)[nH]1`, the inhibition was -5.49% (inactive).
On to `COc1cc(Cl)c(C)cc1NC(=O)[C@@H]1CCCN1C(=O)c1cccs1`, for which the inhibition is 14% (active).
For the compound `CSc1ccc(-c2c(C#N)c(N)nc3c2c(C)nn3-c2ccccc2)cc1`, the inhibition is -3% (inactive).
As to `Cc1ccc(S(=O)(=O)N2CCCCC2)cc1NC(=O)[C@@H]1CCCN1C(=O)c1cccs1`, the inhibition was -1.7% (inactive).
Take `CCCCNc1cccc2c1S(=O)(=O)N[C@@H](C)CO2`: the inhibition was 0.83% (inactive).
For the compound `CCCCCCCCN1C(=O)[C@@H](CC(=O)NCc2ccc(C)o2)C[C@@]2(C(=O)OC)C1=C[C@H](C(C)(C)C)O[C@@H]2C`, the inhibition was -4.99% (inactive).
Regarding `O=C(Nc1ccc(CN2CCOCC2)cc1)c1cc(Cl)ccc1Cl`, the inhibition was -7.17% (inactive).
Regarding `COC(=O)c1c(-c2ccc(OC)cc2)c2c(c3c4cc(OC)ccc4n(S(=O)(=O)c4ccc(F)cc4)c13)C(=O)N(C)C2`, the inhibition was -4.47% (inactive).
For `O=C(NN=Cc1ccco1)C(=O)Nc1ccc(Cl)c([N+](=O)[O-])c1`, the inhibition is -5.99% (inactive).
Turning to `COc1cc2c(cc1OC)C(/C=C/c1ccco1)=NCC2`, the inhibition was -5.84% (inactive).
Then `COc1ccc(C2=CN(Cc3ccccc3)C(c3ccc(OC)cc3)CC2=O)cc1` (stereo not given), with -4.04% (inactive); and `COc1ccc(-c2ccccc2C2Cc3nnccc3CN2C(=O)Nc2ccccc2)cc1` (stereo not given), with -8.69% (inactive); and `Cc1ccc(S(=O)(=O)N2CCN(C(=O)COC(=O)c3c(C)noc3C)CC2)c(C)c1`, with -3.17% (inactive).
As for `CC(C)CNc1cccc2c1S(=O)(=O)N[C@H](CC(C)C)CO2`, the inhibition was -4.83% (inactive).
With `CC(C[N+](C)(C)C)OC(N)=O` (stereo not given), the inhibition is -2.23% (inactive).
For the compound `CCCNC(=O)C1(C)CCN1C(=O)Cc1ccc(-c2ccccc2)cc1` (stereo not given), the inhibition was -4.21% (inactive).
In the case of `COc1ccccc1C(=O)N1O[C@]23C=C[C@]14C[C@@H](O)CC[C@]4(C)C2CC[C@]1(C)[C@@H]([C@H](C)/C=C/[C@H](C)C(C)C)CC[C@H]13` (stereo not given in full), the inhibition was -7.73% (inactive).
Then `C#CCN([C@@H](C)C(=O)OCC)S(=O)(=O)c1ccc(Br)cc1F`, with -6.91% (inactive).
Turning to `CNC(=O)NC(=O)CSc1nnc(-c2ccc(F)cc2)n1CC1CCCO1` (stereo not given), the inhibition is 29.6% (active).
As for `CC[C@H](C)[C@H]1CNC(=O)C(=O)N1CC1CCN(CCc2ccc(OC)c(OC)c2)CC1`, the inhibition was 1.44% (inactive).
With `Cc1[nH]nc2c1C(c1ccc(Br)cc1)NC2=O` (stereo not given), the inhibition is -4.49% (inactive).
As to `COC(=O)[C@]12C[C@H](CC(=O)NCCCCc3ccccc3)C(=O)N(Cc3ccc4c(c3)OCO4)C1=C[C@H](C(C)(C)C)O[C@@H]2C`, the inhibition is -7.85% (inactive).
As to `CCCOc1ccc(Cc2c(Cl)nc(SC)nc2NC)cc1`, the inhibition was 63.8% (active).
Turning to `OC(c1ccccc1)(c1ccccc1)C1CCN(CCCOc2ccc(-c3ccsc3)cc2)CC1`, the inhibition is -4.38% (inactive).
The result for `CCCC(=O)N1CCC1(C)C(=O)Nc1ccc(-n2cncn2)cc1` (stereo not given) reads -6.01% (inactive); that for `COc1ccccc1NC(=S)N1CCN(C(c2ccccc2)c2ccccc2)CC1`, -3.76% (inactive).
The result for `C=CCC1(CC=C)CCCN1C(=O)c1cc(COc2ccc(-n3cncn3)cc2)on1` reads 80.6% (active); that for `O=S1(=O)c2c(cccc2N2CCCC2)O[C@H](COCc2ccccc2)CN1C1CC1`, -3.31% (inactive); that for `COC(=O)c1c(-c2ccc(OC)cc2)c2c(c3c4ccccc4n(S(=O)(=O)c4ccc(C)cc4)c13)C(=O)N(C)C2`, -6.49% (inactive).
The result for `COc1ccc(NS(=O)(=O)c2cc(NC(=O)c3ccc(S(=O)(=O)N(C)C)cc3)ccc2N2CCOCC2)cc1` reads -5.13% (inactive); that for `COc1ccc(CN2CCCC(C(=O)c3ccc(Cl)cc3)C2)cc1Cn1cncn1` (stereo not given), -0.72% (inactive).
For `O=C(Nc1ccccc1Cl)/C(Cl)=C(\Cl)S(=O)c1ccccc1` (stereo not given), the inhibition is 16.2% (active).
Turning to `COC(=O)c1ccccc1NC(=O)CSc1n[nH]c(-c2ccncc2)n1`, the inhibition is -2.72% (inactive).
The result for `CCc1ccc(-c2nc(SCC(=O)NC3CCCC3)n[nH]2)cc1` reads 24.9% (active); that for `O=C(NCc1ccccc1)[C@H]1CCCN1C(=O)[C@H]1CCCN1C(=O)c1cc(F)cc(F)c1`, -0.96% (inactive).
With `Cc1nnc(SCC(=O)NNC(=O)c2ccc(Cl)cc2)n1CC1CCCO1` (stereo not given), the inhibition was -3.6% (inactive).
On to `CN1C(=O)C(Br)(Br)CC1c1cccnc1` (stereo not given), for which the inhibition was -8.3% (inactive).
`CCc1ccc(C2=CC(=O)CC(C)(C)C2=O)cc1`: the inhibition is -5.55% (inactive).
For `O=C(/C=C/c1c(F)cccc1Cl)Nc1nn[nH]n1`, the inhibition is 13.1% (active).
For the compound `CCCn1nc(C(=O)Nc2ccc3nc(C)sc3c2)c2ccccc2c1=O`, the inhibition is -5.64% (inactive).
`CC(=O)N1CCCc2cc(S(=O)(=O)N3CCCC(C(=O)N4CCN(c5cccc(Cl)c5)CC4)C3)ccc21` (stereo not given): the inhibition is 77.3% (active).
Then `COC(=O)[C@]12C[C@H](CC(=O)N3CCN(C(=O)C4CC4)CC3)C(=O)N(Cc3ccc4c(c3)OCO4)C1=C[C@H](C(C)(C)C)O[C@@H]2C`, with -5.6% (inactive); and `COc1cccc(OCc2cc(C(=O)N3CCN(C(=O)c4ccco4)CC3)no2)c1`, with -10.3% (inactive); and `Nc1ncnc2c1ncn2[C@@H]1O[C@H](C(=O)NCC(F)(F)F)[C@@H](O)[C@H]1O`, with -9.69% (inactive).
With `Cc1cc(N2CCN(C(=O)OC(C)(C)C)C[C@H]2C)ccc1N1CCN(Cc2ccccc2)[C@H](C)C1`, the inhibition is -6.01% (inactive).
